Assay results reported in PubChem BioAssay (Tox21).
Inconclusive results are not listed. Where a call stands in place of a potency, no number is given. Unmarked numbers belong to inactive results. Active and inactive are the calls of the source. Calls follow the shape of the dose curve; as a rule, active = well fitted curve in the direction sought with a large enough effect in the repeat runs; inconclusive = weak or mixed curves; inactive = no such curve, though single readings can be large; an effect the other way counts as inactive or inconclusive.

Key:
[1] = A CellTox Green Cytotoxicity Assay to monitor cytotoxicity in HEK293 cells - 40 hour (AID 1224871); also: nearly all actives have a fitted effect of over 45% in size; also: potency is read from the fitted curve at half-maximal effect
Method in brief: (§1)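 HEK293 cells, 600/well, were preincubated 5 hours and then exposed to compounds at 37 C for up to 40 hours. A cell-impermeant cyanine dye staining dead-cell DNA was read by fluorescence at 0, 8, 16, 24, 32 and 40 h time points.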

[2] = qHTS RealTime-Glo MT Cell Viability Assay in HEK293 cells - 16 hour (AID 1224872); also: top concentration of the series differs between compounds; nearly all actives have a fitted effect of over 50% in size
Method in brief: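 Assay medium contained NanoLuc luciferase plus cell-permeant prosubstrate, added with HEK293 cells at 600 cells/well. After 5 h at 37 C/5% CO2 compounds were added; plates stayed at 37 C for 40 h with serial luminescence reads.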

[3] = qHTS RealTime-Glo MT Cell Viability Assay in HepG2 cells - 8 hour (AID 1224873); also: nearly all actives have a fitted effect of over 55% in size
Method in brief: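 Real-time viability: cells seeded at 600 per well together with NanoLuc and cell-permeant prosubstrate, compounds added after 5 h incubation. Luminescence tracked at 0, 8, 16, 24, 32 and 40 h of exposure.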

[4] = qHTS RealTime-Glo MT Cell Viability Assay in HEK293 cells - 40 hour (AID 1224874); settings: RealTime-Glo luminescence; max response: active compounds read low; also: nearly all actives have a fitted effect of over 50% in size
Method in brief: (§2)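 600 cells/well were plated with the nonlytic NanoLuc/prosubstrate reagent, pre-incubated 5 h, then given 23 nL of compound in DMSO. Incubation at 37 C for 40 h, with luminescence from viable-cell-reduced substrate read repeatedly from 0 h.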

[5] = A CellTox Green Cytotoxicity Assay to monitor cytotoxicity in HEK293 cells - 24 hour (AID 1224875); also: nearly all actives have a fitted effect of over 45% in size; also: potency is read from the fitted curve at half-maximal effect; as to activity change: series mostly up to about 77 µM
Method in brief: as §1

[6] = A CellTox Green Cytotoxicity Assay to monitor cytotoxicity in HepG2 cells - 16 hour (AID 1224876); also: nearly all actives have a fitted effect of over 45% in size; also: potency is read from the fitted curve at half-maximal effect
Method in brief: (§3)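 HepG2 cells, 600/well, preincubated 5 h with CellTox Green dye, then exposed to Tox21 compounds in DMSO at 37 C for up to 40 h. Dead-cell DNA fluorescence read at the indicated time point.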

[7] = qHTS RealTime-Glo MT Cell Viability Assay in HepG2 cells - 32 hour (AID 1224877); also: nearly all actives have a fitted effect of over 55% in size
Method in brief: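 qHTS, HepG2, 600 cells/well, RealTime-Glo (NanoLuc + prosubstrate) added with cells; 5 h preincubation; DMSO compound addition; 37 C; luminescence at 0/8/16/24/32/40 h.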

[8] = A CellTox Green Cytotoxicity Assay to monitor cytotoxicity in HepG2 cells - 24 hour (AID 1224878); also: nearly all actives have a fitted effect of over 45% in size; also: potency is read from the fitted curve at half-maximal effect
Method in brief: as §3

[9] = A CellTox Green Cytotoxicity Assay to monitor cytotoxicity in HepG2 cells - 40 hour (AID 1224879); also: nearly all actives have a fitted effect of over 40% in size; also: potency is read from the fitted curve at half-maximal effect
Method in brief: as §3

[10] = qHTS RealTime-Glo MT Cell Viability Assay in HEK293 cells - 0 hour (AID 1224880)
Method in brief: as §2

SMILES	Potency [1]	Potency [2]	Potency [3]	max response [4] [%]	Potency [5]	Potency [6]	Potency [7]	Potency [8]	Potency [9]	Potency [10]	activity change, negative = cytotoxicity [2]	viability change, negative = cytotoxic [3]	activity change [5]	cytotoxicity increase [6]	activity change, negative = cytotoxic [7]	cytotoxicity [8]	cytotoxicity increase [9]	activity change, negative = cytotoxicity [10]
C1CN(CCOCCN2CCOCC2)CCO1	inactive	inactive	inactive	4.52	inactive	inactive	inactive	inactive	inactive	inactive								
O=C1CCCC(=O)C1	inactive	inactive	inactive	1.44	inactive	inactive	inactive	inactive	inactive	inactive								
CCS(=O)(=O)c1ccc(OC)c(C(=O)OC)c1	inactive	inactive	inactive	5.71	inactive	inactive	inactive	inactive	inactive	inactive								
CCc1nccnc1CC	inactive			3.61							5.29% [at 15.8 µM]	1.16% [at 15.8 µM]	-5.25% [at 15.8 µM, active compounds read high]	1.53% [at 15.8 µM]	-1.59% [at 15.8 µM]	0.289% [at 15.8 µM]	0.942% [at 15.8 µM]	-3.54% [at 15.8 µM]
CCN(Cc1ccncc1)C(=O)C(CO)c1ccccc1 (stereo not given)	inactive	inactive	inactive	5.99	inactive	inactive	inactive	inactive	inactive	inactive								
Cc1c(NC(C)C)c(=O)n(-c2ccccc2)n1C	inactive	inactive	inactive	2.55	inactive	inactive	inactive	inactive	inactive	inactive								
O=C1NC(=O)[C@@]2(CCOc3ccc(F)cc32)N1	inactive	inactive	inactive	10	inactive	inactive	inactive	inactive	inactive	inactive								
CO/N=C(/C(=O)N[C@@H]1C(=O)N2C(C(=O)OCOC(=O)C(C)(C)C)=C(C)CS[C@H]12)c1csc(N)n1	inactive	inactive	inactive	3.21	inactive	inactive	inactive	inactive	inactive	inactive								
Oc1ccc(C2CNCCc3c2cc(O)c(O)c3Cl)cc1 (stereo not given)	inactive	inactive	inactive	-10.9	inactive	inactive	inactive	inactive	inactive	inactive								
CCOC(C)(C)C	inactive	inactive	inactive	7.98	inactive	inactive	inactive	inactive	inactive	inactive								
CCOC(=O)CC(C)=O	inactive	inactive	inactive	14.1	inactive	inactive	inactive	inactive	inactive	inactive								
N=C(N)c1ccccc1	inactive	inactive	inactive	-0.53	inactive	inactive	inactive	inactive	inactive	inactive								
Cc1ccc(C#N)cc1	inactive	inactive	inactive	6.96	inactive	inactive	inactive	inactive	inactive	inactive								
Cc1c(O)cccc1O	inactive	inactive	inactive	1.57	inactive	inactive	inactive	inactive	inactive	inactive								
COC(=O)CCSCCC(=O)OC	inactive	inactive	inactive	0.851	inactive	inactive	inactive	inactive	inactive	inactive								
CCCCCCOC(=O)CCCCC(=O)OCCCCCC	inactive	inactive	inactive	7.23	inactive	inactive	inactive	inactive	inactive	inactive								
OCCCC1CCCCC1	inactive	inactive	inactive	11.3	inactive	inactive	inactive	inactive	inactive	inactive								
Cc1cccc(C)c1NC(=O)C(C)N (stereo not given)	19 µM (active)	inactive	inactive	4.07	21.3 µM (active)	21.3 µM (active)	inactive	21.3 µM (active)	23.9 µM (active)	inactive								
Cn1c(N)c(N=O)c(=O)n(C)c1=O	inactive	inactive	inactive	4.01	inactive	inactive	inactive	inactive	inactive	inactive								
O=C(O)c1ccccc1OP(=O)(O)O	inactive	inactive	inactive	-0.358	inactive	inactive	inactive	inactive	inactive	inactive								
